Results on 53 compounds are retold here after ChEMBL document CHEMBL4513216, “Probing the Open Global Health Chemical Diversity Library for Multistage-Active Starting Points for Next-Generation Antimalarials” (ACS Infect Dis, 2020).

The campaign covered roughly 65,000 compounds. About 2,100 (3.2%) showed an effect of 50% or more. The median lay at about -52%. The full list was thinned out, with strong results kept by preference.

The subject of the experiment is Plasmodium falciparum. Put plainly: Screen against P. falciparum Asexual Blood Stage (ABS), at 5uM. Format: functional, Dd2. As to conditions: tested at 5 uM.
Consider `CCNC(=O)[C@@H]1C[C@H](N)CN1c1cc(CC)nc(N(C)C)n1`, for which the INHIBITION was -67.6%.

For the compound `CC(=O)c1c(C)nn(CC(=O)Nc2ccc(Br)cc2)c1C`, the INHIBITION was determined as 66.7%. For `NC(=O)c1ccccc1Oc1cnc(C2CCCN2)cn1` (stereo not drawn) the value was -95.3%; for `Cc1ccc(F)c(N2CCCC(Nc3nccn4cnnc34)C2=O)c1` (stereo not drawn), -141%; for `O[C@H]1CCCC[C@@H]1N1CCN(CCCc2ccc3c(c2)OCO3)CC1`, 28.7%. Take `COc1cc(C(C)NCc2scnc2C)ccc1SC(F)F` (stereo not drawn): the INHIBITION was found to be 19.3%. For `CCC[C@@H]1CN(C(=O)c2cc3ccccc3cc2O)C[C@H]1N(C)C` the value was 52.8%; for `Cc1ccc2c(c1)CN(C(=O)c1ccncc1)C(CN(C)C)CO2` (stereo not drawn), 13%. As for `Fc1ccc(CN2CCCC2Cn2cncn2)c2ncccc12` (stereo not drawn), the figure is 13.9%; as for `Cc1ccc(C(=O)NC(CN2CCCC2=O)c2ccccc2)cn1` (stereo not drawn), -81.3%. For `CC(NC1CCN(CCS(C)(=O)=O)CC1)c1ccc(Cl)cc1` (stereo not drawn) the value was 58.2%; for `CN(C)C(=O)CN1C(=O)CCC12CCN(Cc1cccs1)CC2`, -98%; for `N#Cc1cc(C#N)c(SCC(=O)NCc2ccc(F)cc2)nc1N`, -74.4%.

For `CCc1[nH]c2c(CNC(=O)C3CCN(C)C3)cc(C)cc2c1C` (stereo not drawn), the INHIBITION stood at -5.66%. On to `COc1cccc(-c2cc(NCCN(C)C)nc3[nH]ccc23)n1`, for which the INHIBITION came to 53.1%. For `COc1cc(Oc2ccc(C(N)=O)cn2)ccc1CN1CCCC1`, the INHIBITION is reported as -42.6%. For `CCCN1CCC(c2nc3ccc(NCc4cccnc4)cn3n2)CC1` the value was -28.7%. Regarding `Cc1nc(CN(C)CC2CCCN2c2cccnn2)oc1C` (stereo not drawn), the INHIBITION was -18.6%.

For the compound `Cc1ncoc1C(=O)N1CCOC(Cc2ccccc2)C1` (stereo not drawn), the INHIBITION was -121%. For `CNS(=O)(=O)c1cccc(C(C)NCc2ccc(F)c(F)c2)c1` (stereo not drawn) the value was 11.1%; for `CCc1nc(C2CCCN2Cc2nc(C(C)(C)C)no2)no1` (stereo not drawn), -105%; for `Cc1ccc(-c2cc(C(=O)NCCCc3csc(N)n3)[nH]n2)s1`, 66.5%. As for `COc1cccc(C=CCCN2CCCN(C(C)=O)CC2)c1`, the figure is -13%; as for `COc1ccc(C(NCc2cccc(C#N)c2)C(C)C)cc1` (stereo not drawn), -11.2%; as for `CN(C)c1ccc(C(=O)NCc2cccnc2-n2cncn2)cc1F`, -20.3%. For `CC(C)CCN1Cc2c(C(=O)N3CCCC3)nn(C)c2C1` the value was -58.9%; for `Nc1ncc(-c2ccc(C(F)(F)F)cc2)c(C2CCCNC2)n1` (stereo not drawn), 70.9%.

Turning to `CC(C)CC(NCc1cscn1)c1ccccn1` (stereo not drawn), the INHIBITION is 32.3%. As for `Cc1cc2ccccc2n1CCC(=O)NCc1ncc[nH]1`, the figure is -0.748%.

Regarding `O=c1[nH]c(NC2CCCC2)nc2nccc(-c3cccs3)c12`, the INHIBITION came to 56.6%. For `O=C(Cn1ccc2cc(Br)ccc21)NC[C@@H]1CCCN2CCCC[C@H]12` the value was -14%; for `NC(=O)CCC1CCCN(Cc2cnc(N3CCCCC3)nc2)C1` (stereo not drawn), -84.4%. In the case of `CC(C)C(=O)N1CCC2(CC1)COCCN2Cc1ccc(F)cc1`, the INHIBITION is given as -29.9%. For `COc1ccc(C)cc1C(=O)NC(CC(=O)O)c1cccs1` (stereo not drawn) the value was -134%. As to `COc1ccc(CNc2c(N3CCN(C(C)=O)CC3)c(=O)c2=O)cc1`, the INHIBITION came out at -16.8%. Consider `Cc1noc(CN(C)CC2CCN(CCO)CC2)n1`, for which the INHIBITION was -64%.

As for `Cn1ncc2c(NCCn3cccc3)nc(C3CCCC3)nc21`, the INHIBITION is 9.86%. For `Cc1nn(C)c(C)c1-c1cc(-c2cc(CC(=O)O)cs2)nc(N)c1C#N` the value was -66.5%. Regarding `CCOC(=O)CCN(Cc1cccnc1)C(=O)c1cc(Cl)c[nH]1`, the INHIBITION is -43.4%. For `Cc1oc(-c2ccccc2)nc1CN1CCC(c2ccnn2C)CC1` the value was -18.9%; for `CN1CCc2nc(C3CCN(C(=O)CCC4CCCC4)CC3)ncc2C1`, -37.6%. For `Cc1ccc(C(C)C(=O)N2CCCN(Cc3cscn3)CC2)cc1` (stereo not drawn) the value was 57%. As for `NCCCNS(=O)(=O)Cc1ccc(Br)cc1`, the figure is -29.3%. For `CN(C)C[C@@H]1CCC[C@@H]2CN(c3cccnc3)C[C@@H]21`, the INHIBITION was 56.4%. As to `CCN(CC)c1ccc2ccc(C(=O)N3CCCCO3)cn12`, the INHIBITION is 44.7%. Consider `O=C(NCc1ccccn1)[C@@H]1COC[C@H]2CN(c3ncccn3)C[C@H]21`, for which the INHIBITION is on record as -20.1%.

Turning to `COCC1c2nnn(C)c2CCN1C(=O)COc1ccccc1OC` (stereo not drawn), the INHIBITION came out at -85.8%.

For `CCC(NCc1ccccc1)c1ccccc1OCC(=O)NC` (stereo not drawn), the INHIBITION is 65.6%. For `Fc1cccc(-n2ccc(CN3CCCCC3Cn3cncn3)n2)c1` (stereo not drawn) the value was -44.8%; for `O=C(C1CCOC1)N1CC2(CCN(c3ccccc3)C2)C1` (stereo not drawn), -3.52%. As for `CS(=O)(=O)N1CCC2(CC1)CN(CC1CCOC1)c1ccccc12` (stereo not drawn), the figure is -50.1%; as for `O=C(c1ncoc1C1CC1)N1CCN(CCOc2ccccc2)CC1`, -35.9%; as for `Cc1cc(C(=O)N2C[C@@H]3COC[C@]3(CN(C)C)C2)sc1C`, -113%.
